aSyn 5UTR act: Activators working through SNCA 5'UTR binding (MLPCN); alpha-synuclein 5'UTR reporter, activators screen; activity score, % (tested at 7.5 µM), hits read low; 300,000 tested, 7.1% active; AID 1814; in the data active means activity score below about -60%
Starred values were filed as active, the others as inactive. The list is a sample of the results.

SMILES	aSyn 5UTR act
COCCN(CCOC)S(=O)(=O)c1ccc(C(=O)Nc2sc3c(c2C(N)=O)CCCCC3)cc1	-106.6*
O=C(/C=C/c1ccco1)NC(=S)Nc1nc(-c2ccc3ccccc3c2)cs1	-94.0*
Cc1cc(NCc2ccccn2)ccc1Br	-198.1*
CC(=O)c1cccc(Nc2nc(-c3ccccc3)cs2)c1	-144.9*
c1ccc2[nH]c(SCc3cn4cccnc4n3)nc2c1	-63.1*
NC(=O)C(C(=O)/C=C/c1ccc(Cl)cc1)=C1SCCS1	-113.7*
Cc1ccc(O)c(CNc2ccccn2)c1	-67.2*
Clc1ccc2c(c1)C1OCCC1C(c1ccco1)N2 (configuration not stated)	-125.2*
O=[N+]([O-])c1ccccc1CSc1nnc2ccccn12	-121.2*
COc1ccc(/C=C/C(=O)c2ccccn2)cc1	-97.7*
CC(=O)c1ccc(NC(=S)N2CCCC(CO)C2)cc1 (configuration not stated)	-82.3*
COc1ccc(-c2cc3ccc(O)cc3oc2=O)cc1	-63.6*
O=C(Nc1nnc(-c2ccncc2)s1)Nc1ccccc1F	-102.5*
Cc1nc2ccc(NC(=O)c3cccs3)cc2s1	-131.6*
CCCC(=O)N/C(N)=N/c1nc2ccccc2o1	-121.5*
COc1ccc(-c2cc(C(=O)N3CCCCCC3)no2)cc1	-85.5*
O=C(Nc1ccc2c(c1)OCCO2)C1CCN(C(=O)c2ccc(F)cc2)CC1	-84.5*
Cc1ccc(C)c(NC(=S)c2nc3ccccc3s2)c1	-258.2*
c1ccc2c(c1)CC/C2=N/Nc1nc2ccccc2[nH]1	-174.3*
O=[N+]([O-])c1ccc(N=Cc2sc3ccccc3c2O)cc1	-68.3*
Cc1oc2c(cc(NS(=O)(=O)c3ccc4c5c(cccc35)C(=O)N4)c3ccccc32)c1C(=O)OC(C)C	-68.8*
COc1ccc(/C=C/C(=O)C(C(N)=O)=C2SCCS2)cc1	-109.0*
COc1ccc(CNC(=O)Cn2cccc2C(=O)c2ccccc2C)cc1	-101.3*
COc1ccc(C(=O)/C=C/c2ccccc2)c(O)c1	-110.8*
Cc1cc(-c2n[nH]c(=S)o2)c(C)n1-c1ccccc1	-144.3*
SMILES	aSyn 5UTR act
COc1ccc(OC)c(NC(=O)c2nc3ccccc3s2)c1	-168.0*
O=C(Nc1ccccc1F)C1COc2ccccc2O1 (configuration not stated)	-90.8*
Cc1cccnc1Nc1nc(-c2ccccc2)cs1	-128.3*
CCc1ccc(Oc2coc3cc(OCC(=O)Nc4cc(C)ccc4C)ccc3c2=O)cc1	60.5
Cc1ccc2oc(-c3ccc(NC(=O)c4cccnc4)cc3)nc2c1	-161.7*
O=C(/C=C\Nc1ccc(Cl)cn1)c1ccc(Br)cc1	-165.2*
COc1cccc2sc(Nc3nc(-c4ccncc4)cs3)nc12	105.0
Cc1ccc(OCCCCCN2CCOCC2)c(Cl)c1	-73.7*
Cc1cccc(N=Nc2c(O)[nH]c3ccc(Br)cc23)c1	-72.4*
Cc1ccc2nc(NC(=O)CSc3nc4ccccc4o3)sc2c1	-143.5*
CC(C)c1ccc2nc(SCC(=O)NCC3CCCO3)c(C#N)cc2c1 (configuration not stated)	-142.9*
Cc1cccc(N2C(=O)c3cccc4c(N5CCCCC5)c([N+](=O)[O-])cc(c34)C2=O)c1C	61.7
S=c1nc2ccccc2c2nc(-c3ccccc3)[nH]n12	-63.6*
Cc1ccc(N/C(=C\C(=O)c2ccccc2)C(=O)O)cc1	-157.5*
Cc1ccc(N2CCN(C(=O)c3cc(C(=O)c4ccccc4C)c[nH]3)CC2)c(C)c1	58.4
C/C(=N\NC(=O)COc1ccccc1-c1ccccc1)c1ccccn1	114.0
COCCN(Cc1nc(-c2ccc(-c3ccccc3)cc2)oc1C)C(C)C	-214.8*
CCN(CC)CCCNc1ccc(-c2nnc(-c3ccc(OCC(C)C)cc3)o2)cn1	120.7
Cc1cc2[nH]c3c(c[n+](C)c4ccccc34)c2cc1C	101.2
O=C(Nc1ccccc1)c1ccc(F)cc1F	-107.9*
CC(C)NC(=O)CSc1nc(-c2ccccc2)cs1	-159.6*
COc1ccccc1N1CCN(/N=C/c2cccc(Cl)c2)CC1	-195.7*
COc1ccc(-n2c(C)cc(-c3cn4cccc(C)c4n3)c2C)cc1	-78.8*
c1ccc(-c2nc3ccccc3[nH]2)nc1	-81.0*
COc1cc(/C=N\Nc2nc3ccccc3[nH]2)cc(OC)c1OC	-81.5*
SMILES	aSyn 5UTR act
Cc1cccc(CSc2nnc(-c3ccco3)n2C)c1	-70.4*
O=C(Nc1ccc(Br)cc1)C1OCCc2ccccc21 (configuration not stated)	-83.7*
Cc1cc(=O)oc2cc(NC(=O)c3cccc(S(C)(=O)=O)c3)ccc12	-97.1*
CC(=O)Nc1sc(C)c(C)c1C(=O)Nc1ccc(C)cc1	-66.4*
CCOc1cccc(/C=N/Nc2ccc(S(=O)(=O)N(CC)CC)cn2)c1O	88.2
Cc1cc(C(=O)CN2CC(C)OC(C)C2)c(C)n1-c1ccccc1 (configuration not stated)	-104.6*
Cc1snc2sc(C(=O)c3ccc(Br)cc3)c(N)c12	-101.4*
COc1cccc(NC(=O)c2c(C)nn(-c3ccccc3)c2Cl)c1	-137.2*
COc1ccc(NC(=O)COC(=O)c2c(F)cccc2Cl)cc1OC	-110.3*
O=C(Nc1ccc2c(c1)OCO2)NC1(C(F)(F)F)Oc2ccccc2O1	-96.2*
COc1ccccc1CN1CC(C(=O)N2CCCCO2)CCC1=O (configuration not stated)	-77.1*
O=C(Nc1ccc(S(=O)(=O)NCc2ccco2)cc1)c1ccc2ccccc2n1	-65.7*
Cc1ccc(-n2c(C)cc(C(=O)CSc3nncs3)c2C)cc1	-171.6*
CC(C)(C)N=Cc1cc(-c2ccccc2)sc1O	-162.0*
C(=C\c1nccc2c1[nH]c1ccccc12)/c1ccccc1	-84.4*
CCn1nnc(NC(=O)c2ccc(C(C)(C)C)cc2)n1	-112.3*
Cn1c(SCCOc2ccc(F)cc2)nnc1-c1ccncc1	-62.4*
C#CCn1c(C)cc(C)c(S(=O)(=O)c2ccccc2)c1=O	-72.6*
Cc1ccc(NC(=S)N/C(=N/S(=O)(=O)c2ccccc2)c2ccccc2)cc1	-205.1*
O=C(NCc1ccco1)C(=O)NCc1ccccc1Cl	-70.6*
c1ccc2nc(-c3ccncc3)ccc2c1	-96.2*
CC(C)C(=O)Nc1ccc(NC(=O)c2cccs2)cn1	-131.8*
CCOC(=O)c1cnc2cc(-c3ccc(Cl)cc3)nn2c1N	-87.0*
CC(=O)c1ccc(Nc2nc(=O)c3cccnc3s2)cc1	-124.2*
Cc1[nH]cnc1C(=O)N/N=C/c1c(Cl)cccc1Cl	-72.6*
SMILES	aSyn 5UTR act
O=C(Cc1ccc(Br)cc1)NCc1ccccc1	-66.9*
COc1cc(C=O)ccc1OCc1ccccc1Br	-201.5*
Fc1cc(Br)ccc1COc1ccc(-c2nnco2)cc1	-133.2*
O=C(NCc1ccco1)c1cc2cc3ccc(Cl)cc3nc2o1	-61.9*
CCN(CC)c1ccc(NC(=S)Nc2ccc(F)cc2)cc1	-91.2*
O=C(/C=C/c1ccc(Cl)c(Cl)c1)NC1=NCCS1	-103.6*
C=CCN=c1scc(-c2ccccc2)n1/N=C/c1ccccn1	-67.8*
Cc1nc(NCc2ccco2)c2c(C)c(C)sc2n1	-176.5*
COC(=O)c1ccc(CSc2nc(N)cc(N)n2)cc1	-66.4*
O=C(Nc1cnc2ccccc2c1)c1cccc(-n2cnnn2)c1	-89.3*
Cc1ccc2c(c1)COc1c3ccc(C(=O)NC(C)C)cc3nn1-2	-204.1*

High-throughput results: PubChem, Broad Institute
